Screens deposited in PubChem BioAssay by National Center for Advancing Translational Sciences (NCATS).
Six1-Eya2 inh: inhibitors of human Six1/Eya2 interaction; Q15475+O00167; AlphaScreen GST-Six1/His-Eya2 binding, biochemical; hits give low values; activity change, % (concentration not given with the values); actives 0.56% (n = 360,000); AID 651725; in the data active means activity change below about -65%; inconclusive means mostly about -30% to -63%
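AlphaScreen with GST-Six1 and His-Eya2 (5X mix: 250 nM and 500 nM), glutathione donor and nickel acceptor beads; buffer 50 mM Tris pH 8.0, 300 mM NaCl, 1 mM TCEP; 1 h at 37 C in the dark.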
CtBP-E1A inh: inhibitors of CtBP/E1A interaction | actives 0.49% (n = 340,000) | AlphaScreen GST-E1A/His-CtBP binding, 1536-well; hits give low values | activity change, % (concentration not given with the values) | AID 651724; in the data active means activity change below about -65%; inconclusive means mostly about -30% to -63%
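Homogeneous bead-based format: GST-tagged E1A captured on glutathione donor beads, His-tagged CtBP on nickel acceptor beads; compounds precede bead addition by 2 h at 37 °C.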
IL-1B inflam inh: blocks inflammasome-driven IL-1 beta release; THP-1 LPS/ATP IL-1B secretion, AlphaLISA, 16 h; hits give low values; activity change, % at 57.5 µM; actives 4.7% (n = 360,000); AID 743279; in the data active means activity change below about -50%; inconclusive means mostly about -30% to -49%
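THP-1 cells pretreated 1 hr with compounds (up to 57.5 uM final), then stimulated with LPS (250 ng/mL final) plus ATP (1.25 mM final); secreted IL-1B measured by AlphaLISA after 16 hr, decreased signal indicating inhibition.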
TDP1 cell CPT: DT40-hTDP1 cell growth loss with CPT. chicken DT40 Tdp1-/-;hTDP1 cells + 20 nM CPT, ATP luminescence, 48 h. Potency, µM (doses to about 46.2 µM), for inactives: top-dose activity change, negative = growth inhibition, usual class: inhibitors. actives 12% (n = 420,000). AID 686979; further: potency means the concentration at half of the fitted maximal effect; nearly all actives have a fitted effect of over 55% in size
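Chicken DT40 Tdp1-/- cells complemented with human TDP1, 400 cells/well, exposed to compounds plus 20 nM camptothecin for at least 48 h at 37 C; viability read as ATP content by CellTiter-Glo luminescence.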
DT40 TDP1 no CPT: qHTS for Inhibitors of human tyrosyl-DNA phosphodiesterase 1 (TDP1): qHTS in cells in absence of CPT; DT40 Tdp1-/- hTDP1 cells, no CPT, ATP luminescence, 48 h; Potency, µM (titrated, usually from 46.2 µM), for the others: at the top dose activity change, negative = growth inhibition, most hits filed as inhibitors; actives 15% (n = 420,000); further: potency means the concentration at half of the fitted maximal effect; nearly all actives have a fitted effect of over 55% in size
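DT40 Tdp1-/-;hTDP1 cells, no CPT (DMSO vehicle only), 400 cells/well; compounds pin-transferred; ≥48 hr, 37 °C; CellTiter-Glo 30 min RT dark, luminescence read.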
TDP1 inh: inhibitors of human tyrosyl-DNA phosphodiesterase TDP1; Q9NUW8; recombinant TDP1, AlphaScreen DNA substrate cleavage; Potency, µM (series often up to 130 µM), for the others: top-dose activity change, negative = inhibition, usual class: inhibitors; actives 0.28% (n = 350,000); AID 485290; further: potency means the concentration at half of the fitted maximal effect; nearly all actives have a fitted effect of over 40% in size
Target sequence (Q9NUW8 whole entry, looked up): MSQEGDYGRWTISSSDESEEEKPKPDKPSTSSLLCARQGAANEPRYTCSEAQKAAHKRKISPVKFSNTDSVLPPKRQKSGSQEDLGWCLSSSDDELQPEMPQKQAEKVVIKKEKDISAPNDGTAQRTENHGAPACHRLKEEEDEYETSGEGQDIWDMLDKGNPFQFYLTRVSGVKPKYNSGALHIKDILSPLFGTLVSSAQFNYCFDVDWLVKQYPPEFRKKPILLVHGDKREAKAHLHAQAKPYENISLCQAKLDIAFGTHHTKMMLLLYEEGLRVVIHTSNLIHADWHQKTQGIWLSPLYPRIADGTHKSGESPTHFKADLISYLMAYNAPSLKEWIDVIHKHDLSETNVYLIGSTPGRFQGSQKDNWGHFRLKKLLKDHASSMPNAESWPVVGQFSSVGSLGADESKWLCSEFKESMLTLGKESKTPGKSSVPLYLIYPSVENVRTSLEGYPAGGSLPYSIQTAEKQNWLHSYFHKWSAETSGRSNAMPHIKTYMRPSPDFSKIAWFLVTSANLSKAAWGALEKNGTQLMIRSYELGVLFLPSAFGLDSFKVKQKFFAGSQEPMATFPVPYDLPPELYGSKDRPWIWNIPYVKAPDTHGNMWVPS
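Here, a 5' biotin and 3' phosphotyrosine-FITC DNA oligonucleotide reports Tdp1 activity: intact substrate bridges AlphaScreen beads, while cleavage leaves a 3' phosphate and drops signal. All incubations at room temperature.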
An asterisk follows results filed as active; ? = inconclusive; . = not tested or not shown; [ ] = another dose, or the depositor's remark. In the library only some 18% were active in any assay of this set; here they are far more common. Unless noted, the call rests on the fitted dose curve; in most records, active means well fitted curve in the direction sought with a large enough effect; inconclusive means small, poorly fitted or top-dose-only effect, or another doubt; inactive means no such curve, though single readings can be large; an effect the other way counts as inactive or inconclusive. On the % scale 0 is the no-effect control and ±100 the full control effect.

SMILES | Six1-Eya2 inh | CtBP-E1A inh | IL-1B inflam inh | TDP1 cell CPT | DT40 TDP1 no CPT | TDP1 inh
Fc1ccccc1CCNc1c2c(nc3ncnn13)CCCC2 | -5 | -11 | -1 | 9.2µM* | 5.2µM* | 6%
Cc1cccc(CNC(=O)CCCn2c(=O)c3cccn3c3ccc(F)cc32)c1 | . | . | . | ? | 23µM* | 0%
COc1ccc(C(CC(=O)c2ccccc2)C2CCCCC2=O)cc1 (configuration not stated) | 14 | 20 | -3 | 16µM* | -29% | 1%
Cc1cc(SCC(=O)Nc2ccccc2)n2ncc(-c3ccccc3)c2n1 | 2 | . | -55* | ? | -56% | 0%
CCCN1C(C)C(C(=O)OCC)=CN(Cc2ccc(Br)cc2)S1(=O)=O (configuration not stated) | 25 | 36 | -7 | ? | ? | -12%[56.1 µM]
CCCCOc1ccc(CSCCN)cc1Cl | -4 | -12 | -83* | 18µM* | 18µM* | 7%
O=C(CCCC(=O)OCC(Cl)=C(Cl)Cl)Nc1ccc(F)cc1 | 8 | -2 | 17 | -2% | -7% | 5%
CC(=O)Nc1ccc(S(=O)(=O)NCCSCc2c(Cl)cccc2Cl)cc1 | -5 | 1 | -66* | ? | ? | 4%
COc1ccc(N2CCN(C(=O)c3ccc(NS(=O)(=O)c4cccs4)cc3)CC2)cc1 | -3 | -1 | 4 | ? | 13µM* | 7%
CCN1CCN(Cc2c(O)ccc3c2O/C(=C\C=C\c2ccccc2OC)C3=O)CC1 | -7 | -6 | -23 | ? | 18µM* | 4%
COCCCN1C(=O)c2[nH]nc(-c3cc(C)cc(C)c3O)c2C1c1ccc(O)c(OC)c1 (configuration not stated) | -2 | -3 | 7 | 21µM* | ? | 8%
CC1=[N+]([O-])C(C)(C)N(O)C1(C)C | 3 | 6 | 1 | -9% | -17% | -5%
CCSc1ccc([C@@H]2[C@@H]3C(=O)N(C)C(=O)[C@@H]3[C@]3(C(=O)OC)CCCCN23)cc1 | 1 | -23 | ? | 16µM* | ? | 1%
COc1ccc(CCNC(=O)c2cc3c(=O)[nH]c4ccc(C)cc4c3s2)cc1OC | . | . | . | 13µM* | 12µM* | -1%
O=C(NCCc1ccccc1)C1CCCN(c2ncnc3c2nc2n3CCCCC2)C1 (configuration not stated) | 13 | 1 | 25 | ? | ? | 5%
COCCn1c(C)cc(C(=O)CSc2nc3ccccc3c(=O)n2Cc2ccco2)c1C | 6 | 15 | 4 | 6.5µM* | ? | -1%
O=C(NCCN1CCC(n2c(=O)[nH]c3ccccc32)CC1)c1ccc(Cl)c(Cl)c1 | -1 | -19 | . | ? | 18µM* | .
CC(C)c1nnc(NC(=O)c2ccc(N3C(=O)CCC3=O)cc2)s1 | 4 | 0 | 9 | 4% | 7% | 0%
O=C(c1cccc(N2CCCC2=O)c1)N1CCN(c2ccc(F)cc2)CC1 | 2 | 12 | 3 | 4% | 17% | 3%
O=C1NC(Cc2ccccc2)c2nc3cc(F)ccc3c(=O)n2-c2cc3ccccc3cc21 (configuration not stated) | -16 | -1 | -11 | 5.2µM* | 5.8µM* | .
CCOc1ccccc1-c1c2cc(O)c(=O)cc-2oc2cc(O)c(O)cc12 | ? | 3 | 35 | 23µM* | ? | 3%
CC(C)NC(=O)NC(=O)CSc1nnc(COc2ccccc2F)n1C(C)C1CC2CCC1C2 (configuration not stated) | -4 | 8 | -52* | 10µM* | 10µM* | 5%
CCC(=O)NC(=S)Nc1ccc(NC(=O)c2ccc(C)c([N+](=O)[O-])c2)cc1 | -2 | 2 | 0 | ? | 8.2µM* | 8%
Cc1cccc(C(=O)NCC(=O)OCC(=O)N(C)CC(=O)Nc2ccc(F)cc2)c1 | 4 | 1 | 9 | -22% | -11% | .
c1ccc(Cn2nnc3c(N4CCN(Cc5ccc6c(c5)OCO6)CC4)ncnc32)cc1 | -22 | -23 | -16 | ? | ? | 7%
SMILES | Six1-Eya2 inh | CtBP-E1A inh | IL-1B inflam inh | TDP1 cell CPT | DT40 TDP1 no CPT | TDP1 inh
CCOc1ccccc1CNC(=O)CN1C(=O)CCc2cc(S(=O)(=O)N3CCCCC3)ccc21 | . | . | . | ? | 21µM* | -1%
COc1ccccc1/C=C/C(=O)c1ccccc1 | 2 | . | -18 | ? | 13µM* | 3%
O=C(COc1ccccc1Cl)NCc1ccco1 | 0 | -2 | -4 | -5% | -26% | 7%
COc1ccc(-c2nnc(OC)c3ccccc23)cc1 | -8 | . | -14 | -25% | ? | .
CC1C(=NO)C(C)C(c2ccccc2)NC1c1ccccc1 (configuration not stated) | -1 | 4 | 6 | -10% | -17% | 5%
CCCCSc1nnc(-c2cc(Br)ccc2N)c(=O)[nH]1 | -2 | -8 | 16 | -5% | -22% | 0%
CCOC(=O)c1c(NC(=O)CS(=O)(=O)c2cn(CC)c3ccccc23)sc2c1CCCCC2 | -11 | -9 | 27 | 21µM* | ? | 1%
CCOC(=O)c1c(-c2ccc(C)o2)csc1NC(=O)CN1CCC(C(N)=O)CC1 | -2 | -4 | -78* | ? | ? | 8%
CCOC(=O)c1[nH]c2ccc(OC)cc2c1NC(=O)CN1CCN(c2ccccn2)CC1 | . | . | . | . | . | -5%
O=C(NNC(=O)c1cccc2ccccc12)c1cccc(Cl)c1 | 0 | 2 | -3 | -10% | -24% | .
CCCc1ccc(C(C)NC(=S)NCc2ccc(F)cc2)cc1 (configuration not stated) | -13 | -10 | 28 | ? | ? | 2%
CCOC(=O)c1c(NC(=O)COc2ccccc2OCC)sc2c1CC(C)(C)NC2(C)C | -6 | -7 | -106* | 6.5µM* | 5.8µM* | 1%
Cc1cccc(-c2nc3scc(CCNS(=O)(=O)c4ccc5c(c4)OCCO5)n3n2)c1 | . | . | . | 23µM* | ? | 0%
COC(=O)c1ccc(NC(=O)Nc2ccc(OC)cc2)cc1 | 2 | -14 | ? | ? | ? | 2%
c1ccc(-c2ccccc2OCCCCN2CCCCC2)cc1 | 2 | 8 | -63* | ? | 16µM* | 1%
Cc1ccc(OCc2cc(C(=O)NC3CCOC3)no2)cc1C (configuration not stated) | 7 | . | 6 | -14% | -4% | 3%
Cc1ccc(Nc2nnc(C(C)(C)C)c(=O)n2N)cc1 | 2 | 12 | 0 | 3% | -28% | 4%
COCCNC(=S)N/N=C(\C)c1ccc(-n2ccnc2)cc1 | -7 | -15 | 74 | 4.5µM* | 3.5µM* | 9%
